Measured values as given in PubChem BioAssay (NCI).
About 83,000 compounds went through this panel and 20% of them were active in at least one assay; those are over-represented in the sample as a whole.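 In brief: 96-well plates, 48 h treatment, single concentration, percent growth endpoint.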 The source made the active and inactive calls.

Each compound was assayed on MOLT-4 leukemia (assay: NCI-60 one-dose screen, 48 h (100 = growth as untreated, 0 = no growth, -100 = all killed)). Conditions: 10 µM unless noted.
Experimental: Growth inhibition of the MOLT-4 human tumor cell line is measured as a screen for anti-cancer activity. Cells are grown in 96 well plates and exposed to the test compound for 48 hours. Compounds are tested at a single concentration, which is 10^-5 M for most compounds. The reported endpoint is percent growth (GI% or GIPRCNT), where numbers from 0 - 100% represent growth inhibition, and numbers from -100% - 0 represent cell death. For example, a value of 40 represents 60% growth inhibition. A value of 0 means no net growth occurred over the course of the experiment. A value of -40 indicates 40% of cells at the beginning of the experiment died by the end of the experiment. A value of -100 means all cells are dead at the end of the experiment.
NCI-60 Human Tumor Cell Lines Screen was performed using the standard one-dose NCI protocol, which is described in more detail at https://dtp.cancer.gov/discovery_development/nci-60/default.htm.
Compounds with GIPRCNT values below 10 were considered active. Activity score was based on GIPRCNT using the following formula: […]
Score is 0 for GIPRCNT values of 100 or above, 50 for GIPRCNT values of 0, and 100 for GIPRCNT values of -100.
In the case of `O=C(Nc1ccc(Cl)c(C(F)(F)F)c1)Nc1ccc(-c2cccnc2)cc1N1CCC(CO)CC1`, the growth is reported as 4.83% (active).
In the case of `COc1cc(-c2nc(SCCC(C)C)nc(Nc3ccc(S(N)(=O)=O)cc3)c2C#N)cc(OC)c1OC`, the growth is reported as 1.98% (active).
For `Cn1cc(-c2noc(-c3cn(C)c4ncc(F)cc34)n2)c2cc(Cl)ccc21`, the growth was 78.2% (inactive).
In the case of `Cc1ncc(C(=O)Nc2ccc(CN3CCN(C)CC3)c(C(F)(F)F)c2)cc1C#Cc1c(N)ncc2ccc(C#N)cc12`, the growth is reported as 37.3% (inactive).
With `O=C1COCCN1c1ccc(NCc2cn(Cc3cccc4ccccc34)c3ccccc23)cc1` the growth was 92% (inactive).
For `O=C(Nc1ccc(Oc2ccc(F)cc2)c(Cl)c1)c1cccnn1`, the growth was 59.8% (inactive).
With `COc1ccc2c(c1)C(C)Cc1c(Cl)ncnc1N2C` (stereo not given) the growth was 1.59% (active).
`O=C(N=c1n(-c2ccccc2)nc2n1CCN2C1=NCCN1)c1ccc(Cl)cc1` was tested, and the growth was 77.7% (inactive).
For `CCN1CCN(CC(=O)Nc2nc3ccc(NCc4ccc(Cl)cc4)cc3s2)CC1`, the growth was 54.4% (inactive).
In the case of `Cc1ccc(-c2cc(O)c(-c3ccc(C)cc3C)cc2O)c(C)c1`, the growth is reported as 31.7% (inactive).
For `CCCCCCCCCCCCCC[n+]1cccc(C(N)=O)c1`, the growth was -31% (active).
For `COc1c(C(C)=O)c(OCCCCOc2c(C(C)=O)c(OC)c3ccoc3c2OC)c(OC)c2occc12`, the growth was 36.2% (inactive).
For `COc1ccc(/C=C2\N=C(Nc3ccccc3)N(NC(=O)c3ccccn3)C2=O)cc1`, the growth was 76.7% (inactive).
In the case of `C[n+]1c(-c2ccccc2)c2cc(N)ccc2c2ccccc21`, the growth is reported as 33.5% (inactive).
With `CC(C)C1=NOC(=O)C1=Cc1cn(-c2ccccc2)nc1-c1ccc(Br)cc1` the growth was -15.7% (active).
In the case of `COc1ccc(-c2cc(-c3ccccc3)nc(SCCCCCC(=O)NO)n2)cc1`, the growth is reported as 9.24% (active).
In the case of `CC(C)C1=NOC(=O)C1=Cc1cn(-c2ccccc2)nc1-c1cccc([N+](=O)[O-])c1`, the growth is reported as 3.44% (active).
For `N#Cc1c(N2CCOCC2)nc(=S)[nH]c1-c1ccco1`, the growth was 64.5% (inactive).
`Cn1cc(-c2nnc(-c3cn(C)c4ncc(Br)cc34)s2)c2cc(Br)ccc21` was tested, and the growth was 97.3% (inactive).
With `CCCCC(CCCCCC(CCCC)C1NC(C)Cc2cc(OC)c(OC)cc21)C1NC(C)Cc2cc(OC)c(OC)cc21` (stereo not given) the growth was -63% (active).
In the case of `CC[C@]12C=CCN3CC[C@@]4(c5ccc(OC)cc5N(C)[C@H]4[C@@](O)(C(=O)OC)[C@@H]1OC(=O)CCC(=O)O[C@H]1CC[C@H]4[C@@H]5CCC6=CC(=O)CC[C@@H]6[C@H]5CC[C@]14C)[C@@H]32`, the growth is reported as -6.15% [100 µM] (active).
With `COc1ccc(C(=O)CSc2nnc(-c3cc(-c4ccccc4)nc4ccccc34)o2)cc1` the growth was 120% (inactive).
`COCCCNc1nc(NC(=O)c2cc(OC)cc(OC)c2)cc(-c2cccnc2)n1` was tested, and the growth was 83.5% (inactive).
With `C[C@@H](NC(=O)[C@@H](CC(=O)N1CCC(N2CCCCC2)CC1)N1C(=O)[C@@H](N2C(=O)OC[C@@H]2c2ccccc2)[C@H]1/C=C/c1cccc(Cl)c1)c1ccccc1` the growth was 26.7% (inactive).
`COc1ccc(C(=O)CSc2nccc(Nc3ccc(C(=O)O)cc3)n2)cc1` was tested, and the growth was 106% (inactive).
`CC(C)c1ccc(C(=O)Nc2sc3c(c2C#N)CCC(=O)C3)cc1` was tested, and the growth was 0.0788% (active).
For `N#C/C(=C(/O)CCCO)c1nc2ccccc2c(=O)[nH]1`, the growth was 105% (inactive).
In the case of `c1ccc2c(c1)CN(CCCN1CCOCC1)C2`, the growth is reported as 103% (inactive).
In the case of `O=C(NNc1ccc(-c2ccccc2)nn1)c1ccccc1`, the growth is reported as 90.3% (inactive).
With `CCN(CC)CCSC(=O)C(O)(c1ccccc1)C1CCCC1` (stereo not given) the growth was 91.3% (inactive).
For `Brc1ccc2c(c1)CN(C1CCCCC1)CO2`, the growth was 99.7% (inactive).
With `Cc1ccc(C2=C/C(=C/c3ccc(Br)cc3)C(=O)N2CCc2ccc(S(N)(=O)=O)cc2)cc1` the growth was 82.1% (inactive).
`O=C(Nc1cccnc1)c1ccc2ccc3ccc(C(=O)Nc4cccnc4)nc3c2n1` was tested, and the growth was 32.1% (inactive).
With `Nc1nnc(CSc2nnc3n(Cc4ccccc4)c(=O)c4c5c(sc4n23)CCCC5)s1` the growth was 71.1% (inactive).
In the case of `Nn1c(Nc2ccc(S(=O)(=O)Nc3ncccn3)cc2)nnc(/C=C/c2c(O)ccc3ccccc23)c1=O`, the growth is reported as 70.7% (inactive).
In the case of `COc1cc(NN=C(c2ccc(O)cc2)c2ccc(O)cc2)c([N+](=O)[O-])cc1[N+](=O)[O-]`, the growth is reported as 94.6% (inactive).
`Cc1cccc(C[C@H](NC(=O)Nc2ccc(Cl)cc2F)C(=O)N[C@@H]2C(=O)N3C[C@H](OC(=O)CCN(C)C)C[C@H]3C(=O)N3CCCC[C@H]3C(=O)N[C@@H](C)C(=O)N3C[C@H](C)C[C@H]3C(=O)O[C@H]2C)c1` was tested, and the growth was 27.8% (inactive).
`Cc1ccc(S(=O)(=O)Oc2ccc(Br)cc2Br)cc1` was tested, and the growth was 47.5% (inactive).
With `O=C(CSc1nc2ccc([N+](=O)[O-])cc2[nH]1)Nc1cccc(Cl)c1` the growth was 7.99% (active).
`NNC(=O)c1ccc(C(=O)NN)cc1` was tested, and the growth was 130% (inactive).
